Source: PubChem BioAssay
Hits are enriched below; roughly 3.5% of the tested compounds scored in any of these assays.
FBW7 act: human FBW7 E3 ligase activation, primary screen | AlphaScreen FBW7–phospho-cyclin E peptide binding, activator screen | normalized activity (activation), % at 26.1 µM | 0.13% of 650,000 active | AID 1259310; in the data active = normalized activity above about 1.9%;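 note: purified mutant Fbw7 with reduced substrate affinity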
Target sequence (Q969H0 whole entry, looked up): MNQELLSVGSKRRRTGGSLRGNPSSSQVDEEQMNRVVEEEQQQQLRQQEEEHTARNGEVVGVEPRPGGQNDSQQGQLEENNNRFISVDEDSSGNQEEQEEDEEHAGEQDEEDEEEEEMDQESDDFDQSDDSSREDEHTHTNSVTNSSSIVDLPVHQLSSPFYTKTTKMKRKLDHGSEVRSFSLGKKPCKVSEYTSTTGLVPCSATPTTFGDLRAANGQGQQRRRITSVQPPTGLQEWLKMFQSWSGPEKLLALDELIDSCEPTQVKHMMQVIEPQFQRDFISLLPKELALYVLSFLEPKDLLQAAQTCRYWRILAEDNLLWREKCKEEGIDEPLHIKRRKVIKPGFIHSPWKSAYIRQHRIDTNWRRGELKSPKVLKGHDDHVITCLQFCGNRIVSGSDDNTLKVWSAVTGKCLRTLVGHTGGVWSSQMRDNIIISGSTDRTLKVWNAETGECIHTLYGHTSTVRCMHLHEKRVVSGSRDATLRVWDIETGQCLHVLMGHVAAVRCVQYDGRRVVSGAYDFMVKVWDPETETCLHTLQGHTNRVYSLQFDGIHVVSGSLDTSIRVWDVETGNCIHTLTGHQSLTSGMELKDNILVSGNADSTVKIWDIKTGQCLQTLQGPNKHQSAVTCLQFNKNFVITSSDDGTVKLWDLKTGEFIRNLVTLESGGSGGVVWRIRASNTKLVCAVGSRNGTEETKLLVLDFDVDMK
GPR151 activ: activates the human receptor GPR151 | Q8TDV0 | PathHunter beta-arrestin GPR151 cells, luminescence | activation, % at 11.2 µM | 1% of 650,000 active; in the data active = activation above about 4.9%
MITF primary: inhibitors of human MITF. O75030. AlphaScreen MITF homodimerization, bead proximity signal. inhibition, % at 2.6 µM. 0.91% of 650,000 active; in the data active = inhibition above about 50%
TEAD-YAP block: TEAD-YAP interaction inhibition; AID 1259422; HEK-TIYL cells, TEAD-Gal4/YAP UAS-luciferase luminescence; 1.4% of 640,000 active; inhibition, % at 9.12 µM; in the data active = inhibition above about 32%
Of the large screens only hits and unclear results are named; the others gave an inactive call.

CCOc1ccc(NC(=O)CCc2nc3cccnc3n2CCOC)cc1	none
O=C1CCCN1CCCNc1nc(Nc2ncccn2)nc2c1ncn2-c1ccsc1	none
CCOC(=O)c1ccccc1NC(=O)C(C)N(c1ccc(Cl)cc1)S(C)(=O)=O (centres undefined)	none
Cc1cccc(Nc2cc(N3CCOCC3)c3noc4c3c2C(=O)c2ccccc2-4)c1	none
CCc1ccc(/C=N\NC(=O)C2CC(=O)N(c3ccc(OC)cc3)C2)cc1 (centres undefined)	TEAD-YAP block 47
CCOc1cc(/C=c2\sc3ncnn3c2=O)ccc1OC(C)=O	none
CC1(C)C(=O)Nc2ccccc2N1C(=O)CCl	TEAD-YAP block 48
COCCNc1ccc2ncc(-c3cccc(C(N)=O)c3)n2n1	none
Cc1cc(C)cc(-n2c(C)cc(/C=C3/C(=N)N4C=CSC4=NC3=O)c2C)c1	none
CN(Cc1ccccc1)C(=O)C(Cc1ccccc1)NS(=O)(=O)c1cccs1 (centres undefined)	TEAD-YAP block 36
CC(C)(C)c1ccc(OCC(=O)Nc2ccncc2)c(Br)c1	TEAD-YAP block 34
c1cnc2ccc(Nc3nc(NCc4nc5ccccc5[nH]4)c4ncn(-c5ccsc5)c4n3)cc2c1	FBW7 act 42, TEAD-YAP block 49
Cc1ccc(C(=O)Nc2cccc(OC(=O)c3cccc(S(=O)(=O)N4CCC(C)CC4)c3)c2)cc1	TEAD-YAP block 68
Cc1cc(C(C)(C)C)ccc1OCCOCCN1CCN(C)CC1	none
COc1ccccc1OCCN1CCN(c2ccccc2)CC1	none
COc1ccc(CCNc2cc(N3CCN(C(C)=O)CC3)ccc2[N+](=O)[O-])cc1OC	TEAD-YAP block 46
COc1ccc(C(=O)[C@@H]2[C@@H](c3ccsc3)C(C#N)(C#N)[C@H]3C=Cc4ccccc4N23)cc1	TEAD-YAP block 60.3
C=CCn1c(-c2ccc(OC)cc2)n[nH]c1=S	none
CC1CN2c3ccccc3C(C)(C)C2(/C=C/c2ccc(N(C)C)cc2)NC1=O (centres undefined)	TEAD-YAP block 39
O=C(Nc1ccc(Br)cc1)c1ccc(F)c(S(=O)(=O)NC2CCCCCC2)c1	TEAD-YAP block 40.4
Cc1ccccc1/C=C1\SC(=S)N(CCCC(=O)O)C1=O	TEAD-YAP block 45
CN1CCN(CCCNc2ccnc3cc4ccccc4cc23)CC1	TEAD-YAP block 75
O=[N+]([O-])c1ccc(/C=C/c2nc3ccccn3c2Br)cc1	none
NC(=O)c1ccc(-c2nc(N)c3ncn(-c4ccccc4)c3n2)cc1	TEAD-YAP block 55
COCCn1c(=S)[nH]c2cc(C(=O)NCc3ccc(F)cc3)ccc2c1=O	none
COC(=O)Cn1cc(S(=O)(=O)Nc2ccc(C)c(C)c2)c2cc([N+](=O)[O-])ccc21	none
OCCNc1nc(-c2cccs2)nc2c1ncn2-c1ccccc1	none
CC(=O)Oc1ccc(C(=O)N2CCN(c3cccc(C)c3C)CC2)cc1	TEAD-YAP block 51.3
COC(c1ccccc1)c1nnc(CCC(=O)N(C)Cc2ccc3nsnc3c2)o1 (centres undefined)	none
Cc1noc(C)c1CN1C(=O)C(C)Sc2ccccc21 (centres undefined)	none
CCOc1ccc(Nc2cc(C)nc3ccc(C(=O)OC)cc23)cc1	none
C/C(=N\NC(=O)c1ccccn1)c1cccs1	TEAD-YAP block 65
COc1cc([N+](=O)[O-])cc2c1NC(c1ccc(C(=O)O)cc1)C1CC=CC21 (centres undefined)	MITF primary 75.2
COc1ccc(CN2CCC(C(=O)NCC(C)C)CC2)c(OC)c1	none
COc1cccc(CN2CCN(Cc3cccs3)C(CCO)C2)c1 (centres undefined)	none
CCN(CC)C(=O)C1CCCN(c2nc(NCCCN3CCCC3=O)c3ncn(-c4ccccc4)c3n2)C1 (centres undefined)	TEAD-YAP block 36
O=S(=O)(NCc1ccc2c(c1)OCO2)c1ccc(Cc2ccc(S(=O)(=O)NCc3ccc4c(c3)OCO4)cc2)cc1	TEAD-YAP block 37.6
COc1cc(/C=N\NC(=O)c2c(C)nc3ccc(Cl)cn23)cc(OC)c1OC	none
COc1ccc(C)cc1S(=O)(=O)NCC(c1ccco1)N(C)C (centres undefined)	none
Cc1ccc2nc(-c3cccc(N)c3)oc2c1	TEAD-YAP block 46
CC(=O)Oc1ccc(-c2cnc3ccccc3n2)cc1	TEAD-YAP block 40
Nc1ncnc(N/N=C/c2ccccc2)c1[N+](=O)[O-]	none
c1ccc(Nc2nc(Nc3cccnc3)nc3nc[nH]c23)cc1	TEAD-YAP block 58.0
COc1ccc(OC)c(NC(=O)COc2ccccc2C(C)(C)C)c1	none
O=[N+]([O-])c1ccc(NC(=S)NC2CCN(Cc3ccccc3)CC2)cc1	TEAD-YAP block 34.1
CCOc1cccc(C(=O)Nc2ccc3ccccc3c2)c1	TEAD-YAP block 58
COc1cc(C(=O)NN=C2CCCC2)cc(OC)c1OC	TEAD-YAP block 62
c1ccc(Nc2nc(-c3ccc(N4CCOCC4)nc3)nc3c2ncn3-c2ccsc2)cc1	none
Cc1cc(F)ccc1S(=O)(=O)NCC(c1ccsc1)N1CCOCC1 (centres undefined)	none
Cc1ccc(OCC(=O)N/N=C/c2cc([N+](=O)[O-])ccc2F)cc1	TEAD-YAP block 60.0
COc1cc(C(=O)NC2CCCC2)cc(OC)c1OC	none
CCc1ccccc1N1C(=O)c2cccnc2C1=O	none
CCOc1ccc(Nc2nc(-c3c(C)nc4sccn34)cs2)cc1	TEAD-YAP block 61
Cc1cc(NC(=O)CSc2nc3ccccc3c(=O)n2NC(=O)c2ccccc2)n[nH]1	TEAD-YAP block 47
COc1ccccc1OCCN1CCCCC1	none
CCCOC(=O)c1c(C)oc2c1cc(NS(=O)(=O)c1ccc(OCC)cc1)c1ccccc12	TEAD-YAP block 53
COc1ccc(Br)cc1/C=N/NC(=O)CNc1ccccc1C	none
CC(=O)Oc1cc(OC(C)=O)c2c(=O)c(-c3ccc4c(c3)OCCCO4)coc2c1	TEAD-YAP block 69.5
O=C1CCCCN1c1cccc(NS(=O)(=O)c2ccccc2)c1	none
Cc1cnc(Nc2ccccc2)nc1NCc1cccc(C(F)(F)F)c1	TEAD-YAP block 50
O=C(N/N=C/c1cc([N+](=O)[O-])ccc1O)c1cccnc1	MITF primary 99
C(=C\C1Nc2ccccc2C(c2ccccc2)(c2ccccc2)O1)/c1ccccc1 (centres undefined)	none
Cc1ccc(CNC(=O)c2ccc(-n3cccc3)cc2)cc1	none
O=C(Cc1ccccc1)Nc1ccc(Br)cc1	none
CN1CCN(CCOCCOc2ccc(Cl)cc2)CC1	none
Cc1no[n+]([O-])c1COc1ccccc1C=C1C(=O)NC(=O)NC1=O	none
CN1CCN(c2ccc(-c3nc4ccc(C(N)=O)cc4s3)cc2)CC1	TEAD-YAP block 44
CC(C)n1cnc2c(NCCO)nc(N3CCCC3CO)nc21 (centres undefined)	none
COC(CNC(=O)/C(=C\c1ccccc1Br)NC(C)=O)OC	none
O=C1c2ccccc2-c2onc3c(N4CCCCC4)cc(N4CCOCC4)c1c23	MITF primary 62
COc1ccc(-c2csc(=Nc3ccccc3)n2CCCO)cc1OC	none
c1ccc(Nc2nc(NCC3CCCO3)c3ccccc3n2)cc1 (centres undefined)	TEAD-YAP block 46
CCOc1ccc(NC(=O)C2=C(C)NC(=O)NC2c2ccccc2Cl)cc1 (centres undefined)	TEAD-YAP block 33
COc1ccc(Cl)cc1-c1nc(-c2ccc([N+](=O)[O-])cc2)no1	none
Fc1ccc(-n2ncc3c(N4CCOCC4)ncnc32)cc1	TEAD-YAP block 76.9
CC1=CC(C)(C)N(S(=O)(=O)c2ccc(C)cc2)c2cc(C)c(C)cc21	TEAD-YAP block 65
CCCNc1nc(NCCCN2CCCC2=O)nc2c1ncn2-c1ccsc1	TEAD-YAP block 47.6
